# The supplement of paper PMC4466140
# What was measured:
# Assay in all cases: SPOT peptide array binding signal intensity (averaged, normalized) (arbitrary units (background-subtracted, floor 0; scale differs between SH3 domains)); higher = stronger binding of the SH3 domain to the peptide
# AgAbp1 = target: AgAbp1
# How it was run: (§1)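 GST-fused SH3 domains, from four yeast species, were produced in E. coli BL21(DE3) and captured on glutathione Sepharose. Membranes of cellulose carrying synthetic 15-mer peptides, in which cysteines had been replaced by serines, were exposed to each domain at 10 μg/ml overnight at 4°C in TBS-based blocking buffer. After anti-GST antibody, an HRP anti-mouse secondary and luminol, spots were imaged and quantified using Genespotter. Binding signal is normalized and background-subtracted spot intensity, averaged over replicates, in arbitrary units that differ between domains.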
# AgBbc1 = target: AgBbc1
# How it was run: as §1
# AgBem1-D1 = target: AgBem1-D1
# How it was run: as §1
# AgBzz1-D1 = target: AgBzz1-D1
# How it was run: as §1
# AgBzz1-D2 = target: AgBzz1-D2
# How it was run: as §1
# AgCyk3 = target: AgCyk3
# How it was run: as §1
# AgFus1 = target: AgFus1
# How it was run: as §1
# AgHof1 = target: AgHof1
# How it was run: as §1
# AgHse1 = target: AgHse1
# How it was run: as §1
# AgLsb1 = target: AgLsb1
# How it was run: as §1
# AgLsb4 = target: AgLsb4
# How it was run: as §1
# AgMyo5 = target: AgMyo5
# How it was run: as §1
# AgNbp2 = target: AgNbp2
# How it was run: as §1
# AgRvs167 = target: AgRvs167
# How it was run: as §1
# AgSho1 = target: AgSho1
# How it was run: as §1
# AgSla1-D1-D2 = target: AgSla1-D1-D2
# How it was run: as §1
# AgSla1-D3 = target: AgSla1-D3
# How it was run: as §1
# CaAbp1-D1 = target: CaAbp1-D1
# How it was run: as §1
# CaAbp1-D2 = target: CaAbp1-D2
# How it was run: as §1
# CaBbc1 = target: CaBbc1
# How it was run: as §1
# CaBem1-D1 = target: CaBem1-D1
# How it was run: as §1
# CaBzz1-D1 = target: CaBzz1-D1
# How it was run: as §1
# CaBzz1-D2 = target: CaBzz1-D2
# How it was run: as §1
# CaCyk3 = target: CaCyk3
# How it was run: as §1
# CaFus1 = target: CaFus1
# How it was run: as §1
# CaHof1 = target: CaHof1
# How it was run: as §1
# CaHse1 = target: CaHse1
# How it was run: as §1
# CaLsb1 = target: CaLsb1
# How it was run: as §1
# CaLsb4 = target: CaLsb4
# How it was run: as §1
# CaMyo5 = target: CaMyo5
# How it was run: as §1
# CaNbp2 = target: CaNbp2
# How it was run: as §1
# CaRvs167 = target: CaRvs167
# How it was run: as §1
# CaRvs167-3 = target: CaRvs167-3
# How it was run: as §1
# CaSho1 = target: CaSho1
# How it was run: as §1
# CaSla1-D1-D2 = target: CaSla1-D1-D2
# How it was run: as §1
# CaSla1-D3 = target: CaSla1-D3
# How it was run: as §1
# ScAbp1 = target: ScAbp1
# How it was run: as §1
# ScBbc1 = target: ScBbc1
# How it was run: as §1
# ScBem1-D1 = target: ScBem1-D1
# How it was run: as §1
# ScBzz1-D1 = target: ScBzz1-D1
# How it was run: as §1
# ScBzz1-D2 = target: ScBzz1-D2
# How it was run: as §1
# ScCyk3 = target: ScCyk3
# How it was run: as §1
# ScFus1 = target: ScFus1
# How it was run: as §1
# ScHof1 = target: ScHof1
# How it was run: as §1
# ScHse1 = target: ScHse1
# How it was run: as §1
# ScLsb1 = target: ScLsb1
# How it was run: as §1
# ScLsb2 = target: ScLsb2
# How it was run: as §1
# ScLsb3 = target: ScLsb3
# How it was run: as §1
# ScLsb4 = target: ScLsb4
# How it was run: as §1
# ScMyo3 = target: ScMyo3
# How it was run: as §1
# ScMyo5 = target: ScMyo5
# How it was run: as §1
# ScNbp2 = target: ScNbp2
# How it was run: as §1
# ScPex13 = target: ScPex13
# How it was run: as §1
# ScRvs167 = target: ScRvs167
# How it was run: as §1
# ScSho1 = target: ScSho1
# How it was run: as §1
# ScSla1-D1-D2 = target: ScSla1-D1-D2
# How it was run: as §1
# ScSla1-D3 = target: ScSla1-D3
# How it was run: as §1
# SpAbp1-D1 = target: SpAbp1-D1
# How it was run: as §1
# SpBbc1 = target: SpBbc1
# How it was run: as §1
# SpBzz1-D1 = target: SpBzz1-D1
# How it was run: as §1
# SpBzz1-D2 = target: SpBzz1-D2
# How it was run: as §1
# SpCyk3 = target: SpCyk3
# How it was run: as §1
# SpHof1 = target: SpHof1
# How it was run: as §1
# SpHof1-2 = target: SpHof1-2
# How it was run: as §1
# SpHof1-3 = target: SpHof1-3
# How it was run: as §1
# SpHse1 = target: SpHse1
# How it was run: as §1
# SpLsb1 = target: SpLsb1
# How it was run: as §1
# SpLsb4 = target: SpLsb4
# How it was run: as §1
# SpMyo1 = target: SpMyo1
# How it was run: as §1
# SpNbp2 = target: SpNbp2
# How it was run: as §1
# SpPex13 = target: SpPex13
# How it was run: as §1
# SpRvs167 = target: SpRvs167
# How it was run: as §1
# SpSla1-D1-D2 = target: SpSla1-D1-D2
# How it was run: as §1
# SpSla1-D3 = target: SpSla1-D3
# How it was run: as §1
binder,measurement,setting,value
LLGRKRPVMERVVDI,SPOT peptide array binding signal intensity,AgAbp1,≤ 0
same,SPOT peptide array binding signal intensity,AgBbc1,27
same,SPOT peptide array binding signal intensity,AgBem1-D1,41
same,SPOT peptide array binding signal intensity,AgBzz1-D1,47
same,SPOT peptide array binding signal intensity,AgBzz1-D2,35
same,SPOT peptide array binding signal intensity,AgCyk3,1
same,SPOT peptide array binding signal intensity,AgFus1,142
same,SPOT peptide array binding signal intensity,AgHof1,2.5
same,SPOT peptide array binding signal intensity,AgHse1,586
same,SPOT peptide array binding signal intensity,AgLsb1,0.25
same,SPOT peptide array binding signal intensity,AgLsb4,65.5
same,SPOT peptide array binding signal intensity,AgMyo5,3.5
same,SPOT peptide array binding signal intensity,AgNbp2,144
same,SPOT peptide array binding signal intensity,AgRvs167,3.67
same,SPOT peptide array binding signal intensity,AgSho1,76.5
same,SPOT peptide array binding signal intensity,AgSla1-D1-D2,18
same,SPOT peptide array binding signal intensity,AgSla1-D3,0.5
same,SPOT peptide array binding signal intensity,CaAbp1-D1,21
same,SPOT peptide array binding signal intensity,CaAbp1-D2,51
same,SPOT peptide array binding signal intensity,CaBbc1,99.5
same,SPOT peptide array binding signal intensity,CaBem1-D1,60.5
same,SPOT peptide array binding signal intensity,CaBzz1-D1,236
same,SPOT peptide array binding signal intensity,CaBzz1-D2,63.5
same,SPOT peptide array binding signal intensity,CaCyk3,46
same,SPOT peptide array binding signal intensity,CaFus1,398
same,SPOT peptide array binding signal intensity,CaHof1,0.5
same,SPOT peptide array binding signal intensity,CaHse1,54
same,SPOT peptide array binding signal intensity,CaLsb1,≤ 0
same,SPOT peptide array binding signal intensity,CaLsb4,163
same,SPOT peptide array binding signal intensity,CaMyo5,10.8
same,SPOT peptide array binding signal intensity,CaNbp2,595
same,SPOT peptide array binding signal intensity,CaRvs167,14.8
same,SPOT peptide array binding signal intensity,CaRvs167-3,1.75
same,SPOT peptide array binding signal intensity,CaSho1,374
same,SPOT peptide array binding signal intensity,CaSla1-D1-D2,154
same,SPOT peptide array binding signal intensity,CaSla1-D3,150
same,SPOT peptide array binding signal intensity,ScAbp1,33
same,SPOT peptide array binding signal intensity,ScBbc1,5.5
same,SPOT peptide array binding signal intensity,ScBem1-D1,3
same,SPOT peptide array binding signal intensity,ScBzz1-D1,29.5
same,SPOT peptide array binding signal intensity,ScBzz1-D2,24.5
same,SPOT peptide array binding signal intensity,ScCyk3,31.5
same,SPOT peptide array binding signal intensity,ScFus1,163
same,SPOT peptide array binding signal intensity,ScHof1,1
same,SPOT peptide array binding signal intensity,ScHse1,552
same,SPOT peptide array binding signal intensity,ScLsb1,13.2
same,SPOT peptide array binding signal intensity,ScLsb2,≤ 0
same,SPOT peptide array binding signal intensity,ScLsb3,140
same,SPOT peptide array binding signal intensity,ScLsb4,27.5
same,SPOT peptide array binding signal intensity,ScMyo3,4
same,SPOT peptide array binding signal intensity,ScMyo5,1.5
same,SPOT peptide array binding signal intensity,ScNbp2,254
same,SPOT peptide array binding signal intensity,ScPex13,53.5
same,SPOT peptide array binding signal intensity,ScRvs167,7.67
same,SPOT peptide array binding signal intensity,ScSho1,412
same,SPOT peptide array binding signal intensity,ScSla1-D1-D2,158
same,SPOT peptide array binding signal intensity,ScSla1-D3,78.5
same,SPOT peptide array binding signal intensity,SpAbp1-D1,≤ 0
same,SPOT peptide array binding signal intensity,SpBbc1,5.5
same,SPOT peptide array binding signal intensity,SpBzz1-D1,158
same,SPOT peptide array binding signal intensity,SpBzz1-D2,≤ 0
same,SPOT peptide array binding signal intensity,SpCyk3,1
same,SPOT peptide array binding signal intensity,SpHof1,104
same,SPOT peptide array binding signal intensity,SpHof1-2,9.5
same,SPOT peptide array binding signal intensity,SpHof1-3,29.5
same,SPOT peptide array binding signal intensity,SpHse1,470
same,SPOT peptide array binding signal intensity,SpLsb1,0.5
same,SPOT peptide array binding signal intensity,SpLsb4,140
same,SPOT peptide array binding signal intensity,SpMyo1,5
same,SPOT peptide array binding signal intensity,SpNbp2,99.5
same,SPOT peptide array binding signal intensity,SpPex13,16
same,SPOT peptide array binding signal intensity,SpRvs167,14.3
same,SPOT peptide array binding signal intensity,SpSla1-D1-D2,≤ 0
same,SPOT peptide array binding signal intensity,SpSla1-D3,35
PSRRDSLSIPRAVDA,SPOT peptide array binding signal intensity,AgAbp1,≤ 0
same,SPOT peptide array binding signal intensity,AgBbc1,41.5
same,SPOT peptide array binding signal intensity,AgBem1-D1,56
same,SPOT peptide array binding signal intensity,AgBzz1-D1,17
same,SPOT peptide array binding signal intensity,AgBzz1-D2,30
same,SPOT peptide array binding signal intensity,AgCyk3,≤ 0
same,SPOT peptide array binding signal intensity,AgFus1,5
same,SPOT peptide array binding signal intensity,AgHof1,10
same,SPOT peptide array binding signal intensity,AgHse1,14.5
same,SPOT peptide array binding signal intensity,AgLsb1,13.5
same,SPOT peptide array binding signal intensity,AgLsb4,2.5
same,SPOT peptide array binding signal intensity,AgMyo5,≤ 0
same,SPOT peptide array binding signal intensity,AgNbp2,6
same,SPOT peptide array binding signal intensity,AgRvs167,1.67
same,SPOT peptide array binding signal intensity,AgSho1,≤ 0
same,SPOT peptide array binding signal intensity,AgSla1-D1-D2,0.5
same,SPOT peptide array binding signal intensity,AgSla1-D3,0.5
same,SPOT peptide array binding signal intensity,CaAbp1-D1,≤ 0
same,SPOT peptide array binding signal intensity,CaAbp1-D2,25
same,SPOT peptide array binding signal intensity,CaBbc1,354
same,SPOT peptide array binding signal intensity,CaBem1-D1,4
same,SPOT peptide array binding signal intensity,CaBzz1-D1,123
same,SPOT peptide array binding signal intensity,CaBzz1-D2,93
same,SPOT peptide array binding signal intensity,CaCyk3,3
same,SPOT peptide array binding signal intensity,CaFus1,65
same,SPOT peptide array binding signal intensity,CaHof1,1
same,SPOT peptide array binding signal intensity,CaHse1,≤ 0
same,SPOT peptide array binding signal intensity,CaLsb1,≤ 0
same,SPOT peptide array binding signal intensity,CaLsb4,≤ 0
same,SPOT peptide array binding signal intensity,CaMyo5,1.5
